From PubChem
Sampled rows, rich in hits. Any-hit rate of the full collection: about 2.1%.
D2 PAM-1: human D2 receptor positive allosteric modulation; DiscoveRx D2 beta-arrestin cells, luminescence, 90 min; 100% = 57 uM dopamine signal; potentiation, % (test concentration not listed); actives 0.23% (n = 360,000); AID 624464; in the data active = potentiation above about 50%; inconclusive = mostly about 30% to 49%
Target sequence (P14416 whole entry, looked up): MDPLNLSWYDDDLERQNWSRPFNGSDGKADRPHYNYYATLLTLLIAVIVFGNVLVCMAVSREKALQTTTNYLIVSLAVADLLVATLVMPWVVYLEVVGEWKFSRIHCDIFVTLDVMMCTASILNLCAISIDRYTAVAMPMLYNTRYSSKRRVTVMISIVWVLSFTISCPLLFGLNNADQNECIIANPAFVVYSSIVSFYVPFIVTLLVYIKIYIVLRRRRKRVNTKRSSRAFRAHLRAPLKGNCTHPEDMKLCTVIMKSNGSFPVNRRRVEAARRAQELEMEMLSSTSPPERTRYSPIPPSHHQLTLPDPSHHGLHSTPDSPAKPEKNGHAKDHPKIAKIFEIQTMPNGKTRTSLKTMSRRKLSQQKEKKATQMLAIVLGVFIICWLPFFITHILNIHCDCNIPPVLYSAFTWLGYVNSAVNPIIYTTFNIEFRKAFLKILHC
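D2 cells co-treated with compound plus 50 nM dopamine (EC20) for 90 min at 37 deg C to detect potentiation. Beta-arrestin recruitment was read as enzyme-fragment luminescence after 1 h at ambient temperature. Full response was set by 57 uM dopamine.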
D2 PAM-2: positively modulates the human D2 dopamine receptor allosterically | HEK293 T-REx D2, calcium flux, EC20 dopamine potentiation | potentiation, % at 10 µM | actives 0.34% (n = 340,000);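 active = potentiation over 3 SD above the plate norm, cut at about 30% in these data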; note: 0% is about no effect
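Primary screen. Calcium kinetics in induced HEK293 T-REx D2 cells: compound pre-addition 180 s, EC20 dopamine, 180 s more.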
D2 antag: antagonizes the human D2 dopamine receptor; P14416; HEK293 TREx D2 cells, calcium flux, dopamine EC80; inhibition, % at 10 µM; actives 2% (n = 340,000); AID 485344; in the data active = inhibition above about 30%; inactive = below that, where a call was filed; note: 0% is about no effect
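Antagonism is scored as inhibition of an EC80 dopamine-evoked calcium signal in a force-coupled, tetracycline-inducible HEK293 T-REx D2 line, with compound present 180 s before agonist.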
LDHA block: blocks human lactate dehydrogenase A. AID 1347041. P00338. activity change, % (values are at about 110 or 230 µM). actives 0.15% (n = 480,000). purified LDHA, NADH/diaphorase-resazurin fluorescence; hits give low values; in the data active = activity change below about -30%; inconclusive = mostly about -25% to -30%;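 note: plate controls were DMSO wells for no effect and wells without enzyme for full effect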
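Human LDH5 (2 nM) was incubated with 0.06 mM NADH and 0.2 mM pyruvate for 5 min at room temperature in Tris pH 7.4. Remaining NADH was coupled through diaphorase/resazurin, and resorufin fluorescence was read at 0 and 20 min.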
D2 ag-1: agonists of human D2 dopamine receptor (beta-arrestin); activation, % (no concentration beside the values); AID 624465; P14416; actives 0.084% (n = 360,000); DiscoveRx PathHunter D2 beta-arrestin, luminescence, 90 min; 100% = 57 uM dopamine signal; in the data active = activation above about 40%; inconclusive = between about 15% and that limit
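DiscoveRx PathHunter D2 beta-arrestin cells (2,100/well) attached overnight, then compound-stimulated 90 min at 37 C in HBSS/10 mM HEPES/0.1% Tween-20 buffer; beta-galactosidase complementation read by luminescence after 1 h at ambient temperature. Dopamine 57 uM final (EC100) as control.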
D2 ag-2: agonists of human D2 dopamine receptor. HEK293 T-REx D2 cells, calcium flux agonist mode. activation, % at 2 µM. P14416. actives 0.53% (n = 340,000);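 active = activation over 3 SD above normal in the single-dose calcium agonist read, cut at about 30% in these data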; note: 0% is about no effect
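Agonism scored from kinetic calcium signal (1 read/sec, 180 s) following compound pin transfer, after a 10 s baseline. Cells: HEK293 Trex line expressing inducible D2 receptor coupled to calcium, dye-loaded after overnight culture at 30 C.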
* hit, by the source's call; ? = inconclusive; · = no result given.

SMILES | D2 PAM-1 | D2 PAM-2 | D2 antag | LDHA block | D2 ag-1 | D2 ag-2
CCOC(=O)CN(C(=O)CSc1nnc2c(n1)[nH]c1ccccc12)c1ccccc1 | -37 | -9 | 7 | -4 | -1 | 0
N#C/C(=C\c1cc(Br)c(I)o1)c1nc2ccccc2[nH]1 | · | · | · | 1 | · | ·
Cc1ccc(O)c(N/C=C/C(=O)C(C)(C)C)c1 | · | · | · | 15 | · | ·
COc1ccc(C(CNC(=O)c2cc3ccccc3o2)N2CCCC2)cc1 (stereo not drawn) | -5 | -29 | 79* | 0 | -1 | 1
Cc1[nH]n2c(=O)c3c(nc2c1-c1ccc(Cl)cc1)CCC3 | -35 | -22 | 75* | -1 | -1 | -1
Cc1nn(CC(=O)Nc2ccc(Br)cc2F)c(=O)c2cccn12 | 2 | -6 | 47* | -3 | -4 | 0
O=C(NCCNCc1c[nH]c2ccccc12)c1ccc(F)cc1 | · | · | · | -1 | · | ·
C1COC(NC(C2CC2)C2CC2)=N1 | -9 | -4 | 36* | -9 | 0 | 2
Cc1cc(C)cc(C(=O)c2c(-c3ccccc3)cc3ccccn23)c1 | · | · | · | 2 | · | ·
COc1ccc(S(=O)(=O)N2CCOCC2)cc1NC(=O)COc1ccccc1OC | -3 | 2 | -40 | -2 | 0 | 0
CC(C)OC(=O)C1C(=O)CC(C)(O)C(C(=O)OC(C)C)C1c1cccc(O)c1 (stereo not drawn) | -3 | -7 | 32* | 4 | -3 | 2
C=CCNCCOCCSc1ccc(Cl)cc1 | -28 | -20 | 32* | -21 | 6 | 0
CCCCCn1nc(C(=O)N2CCSCC2)c2ccccc2c1=O | · | · | · | 0 | · | ·
CN(C)CC(O)COc1cccc(OCC(O)CN(C)C)c1 (stereo not drawn) | -4 | -5 | 55* | -7 | -3 | 0
CC(NC(=O)CN(C)CC(=O)Nc1ccc(F)c(F)c1F)c1ccccc1 (stereo not drawn) | 2 | 2 | 49* | 1 | -1 | 2
COc1ccc(C)cc1S(=O)(=O)N(C)CC(=O)NCc1ccncc1 | -2 | 8 | 33* | -4 | -1 | 0
O=C(O)c1ccc2nc(-c3cc4cccc(O)c4oc3=O)[nH]c2c1 | · | 4 | · | 34 | · | 0
C/C(=N\NC(=O)C1CC1)c1ccc(C)o1 | · | · | · | 7 | · | ·
CCOC(=O)C1CCN(C(=O)CN(c2ccc(Cl)c(C(F)(F)F)c2)S(C)(=O)=O)CC1 | -16 | 15 | -4 | -4 | -3 | 0
Cc1ncc(CN2CCC(CO)(CCc3ccccc3)CC2)s1 | -23 | -38 | 81* | -13 | -3 | 1
CCCCN(C(=O)c1ccc(C#N)cc1)c1c(N)n(CCC)c(=O)[nH]c1=O | -5 | -3 | 42* | 0 | -3 | -2
C/C(=C\C(=O)c1ccccc1)Nc1ccc(O)cc1 | 56* | -5 | -10 | 29 | ? | -1
O=C(O)C(Cc1ccccc1)N1C(=O)c2ccccc2C1=O (stereo not drawn) | 4 | -16 | 14 | -2 | -3 | 1
Nc1nnnn1/N=C/c1cc(Br)ccc1O | -16 | · | · | -47* | 1 | ·
O=C(CC1NCCc2ccccc21)Nc1ccc(Cl)cc1 (stereo not drawn) | -22 | -40 | 44* | 2 | -1 | 5
SMILES | D2 PAM-1 | D2 PAM-2 | D2 antag | LDHA block | D2 ag-1 | D2 ag-2
O=C1Cc2cc(-c3csc(NC4CCCCC4)n3)cc3c2N1CCC3 | · | · | · | 8 | · | ·
O=C(CSc1ncnc2nc[nH]c12)c1ccc(Cl)cc1 | -1 | 3 | 14 | -2 | 6 | 2
COc1ccc(-c2cc(C(=O)N3CCCCC3)c3cccc(C)c3n2)cc1 | · | · | · | 8 | · | ·
S=C(N/N=C/c1c(Cl)cccc1Cl)Nc1ccccc1 | · | · | · | -6 | · | ·
CCOC(=O)c1c(C)oc2c1c(C(c1cccnc1)N1CCCCC1)c(O)c1ccccc12 (stereo not drawn) | 102* | -3 | -2 | 36 | ? | 0
Cc1cc(C)c(NC(=O)CCCn2c(=O)oc3ccccc32)c(C)c1 | -1 | 4 | 33* | -8 | -3 | 0
CCCOc1ccc(C(=O)NC2CCSc3ccccc32)cc1 (stereo not drawn) | -4 | 6 | 36* | -6 | 1 | -1
O=c1c2ccccc2[nH]c(=S)n1CCCN1CCC(Cc2ccccc2)CC1 | -24 | -28 | 82* | -6 | 1 | -2
Cc1ccccc1C1N(c2nccs2)C(=O)C2CCCN21 (stereo not drawn) | -6 | -2 | -3 | -1 | 3 | 0
Nc1nonc1OCCN1CCN(c2ccc([N+](=O)[O-])c3cccnc23)CC1 | -14 | -8 | -7 | 2 | 6 | 0
COc1cc(/C=N/N2C(=O)CSC2=S)cc(Br)c1O | 0 | -4 | 44* | 3 | -1 | 11
COc1ccc(C(=O)Oc2ccc3c(c2)OCO3)cc1OC | 3 | 0 | 10 | -7 | -4 | 5
O=C(O)C/C(=C/c1ccc(Cl)s1)c1nc2ccccc2o1 | · | · | · | 0 | · | ·
CCOc1ccc2cc(S(=O)(=O)N3CCOCC3)ccc2c1 | -2 | 1 | 1 | -1 | -2 | -1
O=C(c1cc2ccccc2oc1=O)N1CCSC1c1ccc(Cl)cc1 (stereo not drawn) | · | · | · | -1 | · | ·
COc1cc2c(cc1OC)CN(C(=O)CSc1nc(C)cc(C)c1C#N)CC2 | -11 | 34* | 12 | -4 | -3 | 0
COc1cccc(-c2nc(CS(=O)(=O)CC(=O)NCc3cccnc3)c(C)o2)c1 | · | · | · | -34* | · | ·
FC(F)(F)c1ccccc1CN1CCN(C2CCCCCC2)CC1 | -16 | -32 | 44* | -14 | -2 | 0
O=C(NC12CC3CC(CC(C3)C1)C2)N1CCN(c2ncccn2)CC1 | -8 | 6 | -7 | -5 | -4 | 1
CC1C[N+](=C2C=C(N3CCOCC3)CC(C)(C)C2)CC(C)O1 (stereo not drawn) | 8 | -1 | 15 | -57* | 3 | 0
Cc1ccc(S(=O)(=O)N2CCC(C(=O)NCCc3ccccn3)CC2)cc1 | -20 | -3 | 43* | -3 | -3 | 3
Fc1ccc(N2CCN(Cc3c[nH]c4ccccc34)CC2)cc1 | · | -23 | 93* | · | · | 2
CC1CCN(C(=O)COC(=O)c2cccc(S(=O)(=O)N(C)c3ccccc3)c2)CC1 | 5 | 1 | 43* | -7 | 2 | 5
O=C(NCC(c1ccc(F)cc1)N1CCOCC1)c1ccc(-c2ccccc2)cc1 (stereo not drawn) | -1 | · | · | -8 | 0 | ·
Cc1cc(C)nc(SCC(N)=O)n1 | 0 | -2 | 12 | -11 | 7 | -1
Cc1oc(-c2ccccc2)nc1CC(=O)Nc1ccccc1-c1ccccc1 | · | · | · | -5 | · | ·
O=C(N/N=C/C=C\c1ccccc1[N+](=O)[O-])c1ccccn1 | -16 | -21 | 81* | -4 | -4 | -1
